Data as given in the supplement of paper PMC7411054.
Counter-ions that a name gives are not always drawn.

What was measured:
Settings in all cases: treatment time: 24 h
HepG2-GM130-SQSTM1 [1] = assay: lowest phenotypically active concentration; higher = less potent
Procedure, shortened: (§1)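 Two criteria together defined phenotypic activity: deviation and reproducibility. Deviation meant ≥3 of 4 wells beyond the 95th percentile of Euclidean distances in solvent control wells, and reproducibility meant a median replicate Pearson correlation above the 95th percentile of non-replicates. Wells had been treated for 24 h at 0.3, 1, 3 or 9 µM in fifteen gene-edited A549, HepG2 and WPMY1 reporter lines before live imaging.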

WPMY1-GM130-SQSTM1 [2] = assay: as above
Procedure, shortened: as §1

A549-ACTB-RAB5A = assay: phenotypically active (imaging signature differs from DMSO and reproducible) at any of 0.3-9 uM (binary (1 = active, 0 = inactive)); higher = active
Procedure, shortened: as §1

A549-CANX-COX4 = assay: as above
Procedure, shortened: as §1

A549-GM130-SQSTM1 = assay: as above
Procedure, shortened: as §1

A549-TP53BP1-CLTA = assay: as above
Procedure, shortened: as §1

A549-TUBA1B-RELA = assay: as above
Procedure, shortened: as §1

HepG2-ACTB-RAB5A = assay: as above
Procedure, shortened: as §1

HepG2-CANX-COX4 = assay: as above
Procedure, shortened: as §1

HepG2-GM130-SQSTM1 [3] = assay: as above
Procedure, shortened: as §1

HepG2-TP53BP1-CLTA = assay: as above
Procedure, shortened: as §1

HepG2-TUBA1B-RELA = assay: as above
Procedure, shortened: as §1

WPMY1-ACTB-RAB5A [4] = assay: as above
Procedure, shortened: as §1

WPMY1-CANX-COX4 [5] = assay: as above
Procedure, shortened: as §1

WPMY1-GM130-SQSTM1 [6] = assay: as above
Procedure, shortened: as §1

WPMY1-TP53BP1-CLTA = assay: as above
Procedure, shortened: as §1

WPMY1-TUBA1B-RELA [7] = assay: as above
Procedure, shortened: as §1

WPMY1-TUBA1B-RELA [8] = assay: lowest phenotypically active concentration; higher = less potent
Procedure, shortened: as §1

WPMY1-ACTB-RAB5A [9] = assay: as above
Procedure, shortened: as §1

WPMY1-CANX-COX4 [10] = assay: as above
Procedure, shortened: as §1

Row | SMILES | lowest phenotypically active concentration (HepG2-GM130-SQSTM1 [1]) [µM] | lowest phenotypically active concentration (WPMY1-GM130-SQSTM1 [2]) [µM] | phenotypically active (A549-ACTB-RAB5A) | phenotypically active (A549-CANX-COX4) | phenotypically active (A549-GM130-SQSTM1) | phenotypically active (A549-TP53BP1-CLTA) | phenotypically active (A549-TUBA1B-RELA) | phenotypically active (HepG2-ACTB-RAB5A) | phenotypically active (HepG2-CANX-COX4) | phenotypically active (HepG2-GM130-SQSTM1 [3]) | phenotypically active (HepG2-TP53BP1-CLTA) | phenotypically active (HepG2-TUBA1B-RELA) | phenotypically active (WPMY1-ACTB-RAB5A [4]) | phenotypically active (WPMY1-CANX-COX4 [5]) | phenotypically active (WPMY1-GM130-SQSTM1 [6]) | phenotypically active (WPMY1-TP53BP1-CLTA) | phenotypically active (WPMY1-TUBA1B-RELA [7]) | lowest phenotypically active concentration (WPMY1-TUBA1B-RELA [8]) [µM] | lowest phenotypically active concentration (WPMY1-ACTB-RAB5A [9]) [µM] | lowest phenotypically active concentration (WPMY1-CANX-COX4 [10]) [µM]
1 | O=[N+]([O-])c1cc(Cl)ccc1S(=O)(=O)c1ccccc1 | 3 | 9 | 0 (inactive) | 0 (inactive) | 0 (inactive) | 0 (inactive) | 0 (inactive) | 0 (inactive) | 0 (inactive) | 1 (active) | 0 (inactive) | 0 (inactive) | 0 (inactive) | 0 (inactive) | 1 (active) | 0 (inactive) | 0 (inactive) |  |  | 
2 | NS(=O)(=O)C#Cc1ccccc1 [pifithrin-mu] | 3 | 9 | 0 (inactive) | 0 (inactive) | 0 (inactive) | 0 (inactive) | 0 (inactive) | 0 (inactive) | 0 (inactive) | 1 (active) | 0 (inactive) | 0 (inactive) | 0 (inactive) | 0 (inactive) | 1 (active) | 0 (inactive) | 1 (active) | 9 |  | 
3 | CNC(=O)c1ccc(C)c(-n2c(C)cc(OCc3ccc(F)cc3F)c(Br)c2=O)c1 |  |  | 0 (inactive) | 0 (inactive) | 0 (inactive) | 0 (inactive) | 0 (inactive) | 0 (inactive) | 0 (inactive) | 0 (inactive) | 0 (inactive) | 0 (inactive) | 1 (active) | 0 (inactive) | 0 (inactive) | 0 (inactive) | 0 (inactive) |  | 1 | 
4 | CN(C)CCOC(c1ccccc1)c1ccccc1 [diphenhydramine] |  | 9 | 0 (inactive) | 0 (inactive) | 0 (inactive) | 0 (inactive) | 0 (inactive) | 0 (inactive) | 0 (inactive) | 0 (inactive) | 0 (inactive) | 0 (inactive) | 1 (active) | 1 (active) | 1 (active) | 1 (active) | 1 (active) | 9 | 9 | 9
5 | CC(CCc1ccc(O)cc1)NCCc1ccc(O)c(O)c1 (configuration not stated) [Dobutamine hydrochloride] |  | 3 | 0 (inactive) | 0 (inactive) | 0 (inactive) | 0 (inactive) | 0 (inactive) | 0 (inactive) | 0 (inactive) | 0 (inactive) | 0 (inactive) | 0 (inactive) | 0 (inactive) | 0 (inactive) | 1 (active) | 0 (inactive) | 0 (inactive) |  |  | 
6 | COc1ccc(Cn2ccc3ccc(C(=O)NO)cc32)cc1 |  | 3 | 0 (inactive) | 0 (inactive) | 0 (inactive) | 0 (inactive) | 0 (inactive) | 0 (inactive) | 0 (inactive) | 0 (inactive) | 0 (inactive) | 0 (inactive) | 0 (inactive) | 0 (inactive) | 1 (active) | 0 (inactive) | 0 (inactive) |  |  | 
